Inconclusive results are not listed. Active and inactive are the calls of the source. Rule for the calls, unless noted: active = hit-call score of the fitted dose curve at least 0.9, where 1 is the maximum; inactive = score below 0.9.
Columns and labels:
[1] = read-out: Interleukin-8 (IL8), CXCL8 (gene 3576); assay: BSK_LPS_IL8: BioMAP Diversity Plus: LPS Assay for Interleukin-8 (IL8) Biomarker Activity (AID 2283078); conditions: primary human HUVEC with PBMC; actives raise or lower the signal
Summary of the method: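 Endothelial cells and PBMC from human donors are co-cultured, treated with chemicals and LPS, then assayed for IL-8 by ELISA after 24 h. Parallel SRB staining (0.1% SRB after 10% TCA fixation, 560 nm) flags cytotoxicity.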

[2] = BSK_LPS_SRB: Viability Assessment in the BioMAP Diversity Plus: LPS Assay (AID 2283079); conditions: primary human HUVEC with PBMC;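 note: total protein by sulforhodamine B absorbance as a cytotoxicity measure; measured one day after compound addition; fitted in both directions against DMSO so loss or gain of signal counts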
Summary of the method: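 Overt cytotoxicity was gauged by sulforhodamine B total-protein staining in a primary human vascular endothelial and mononuclear cell co-culture 24 h post-dosing. Activity was fitted in both directions relative to DMSO.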

[3] = read-out: Interleukin-1 alpha (IL1a), IL1A (gene 3552); assay: BSK_LPS_IL1a: BioMAP Diversity Plus: LPS Assay for Interleukin-1 alpha (IL1a) Biomarker Activity (AID 2283080); conditions: primary human HUVEC with PBMC; actives raise or lower the signal
Summary of the method: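 Measured: IL-1 alpha via ELISA at 24 h in LPS-activated human umbilical vein endothelium–PBMC co-culture. Baseline: DMSO, bidirectional fitting.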

[4] = read-out: Monocyte Chemoattractant Protein-1 (MCP1), CCL2 (gene 6347); assay: BSK_LPS_MCP1: BioMAP Diversity Plus: LPS Assay for Monocyte Chemoattractant Protein-1 (MCP1) Biomarker Activity (AID 2283081); conditions: primary human HUVEC with PBMC; actives raise or lower the signal
Summary of the method: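 LPS-stimulated HUVEC/PBMC co-culture; chemical, 24 h; MCP-1 by ELISA; bidirectional fit vs DMSO; cytotoxicity via SRB (0.1% stain, 10% TCA fix, 560 nm) in parallel wells.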

[5] = BSK_LPS_PGE2: BioMAP Diversity Plus: LPS Assay for Prostaglandin E2 (PGE2) Biomarker Activity (AID 2283082); conditions: primary human HUVEC with PBMC; actives raise or lower the signal
Summary of the method: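 HUVEC plus human PBMC co-culture stimulated with LPS; secreted PGE2 quantified by ELISA 24 h after chemical dosing. Activity fitted bidirectionally against DMSO baseline; parallel SRB staining (0.1% SRB after 10% TCA fixation, 560 nm) flags overt cytotoxicity.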

[6] = read-out: Macrophage colony-stimulating factor (MCSF), CSF1 (gene 1435); assay: BSK_LPS_MCSF: BioMAP Diversity Plus: LPS Assay for Macrophage colony-stimulating factor (MCSF) Biomarker Activity (AID 2283083); conditions: primary human HUVEC with PBMC; actives raise or lower the signal
Summary of the method: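 Compound is added to a human vascular primary co-culture of umbilical vein endothelium and blood mononuclear cells. After 24 h, M-CSF is quantified by ELISA. Signal changes are fitted in both directions against DMSO.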

[7] = read-out: Tissue Factor, F3 (gene 2152); assay: BSK_LPS_TissueFactor: BioMAP Diversity Plus: LPS Assay for Tissue Factor Biomarker Activity (AID 2283084); conditions: primary human HUVEC with PBMC; actives raise or lower the signal
Summary of the method: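 In this co-culture system of umbilical vein endothelium with PBMC, stimulated with LPS, cell-surface CD142 is detected by ELISA at 24 h. Endpoint values derive from bidirectional fitting, DMSO serving as baseline.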

[8] = read-out: Tumor necrosis factor (Homo sapiens) (UniProt P01375); assay: BSK_LPS_TNFa: BioMAP Diversity Plus: LPS Assay for Tumour Necrosis Factor alpha (TNFa) Biomarker Activity (AID 2283085); conditions: primary human HUVEC with PBMC; actives raise or lower the signal
Summary of the method: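 Human umbilical vein endothelial cells co-cultured with PBMC and stimulated with LPS. TNFa was measured by ELISA 24 h after chemical dosing, fitted bidirectionally relative to DMSO.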

[9] = read-out: Vascular cell adhesion molecule 1 (VCAM1), VCAM1 (gene 7412); assay: BSK_LPS_VCAM1: BioMAP Diversity Plus: LPS Assay for Vascular cell adhesion molecule 1 (VCAM1) Biomarker Activity (AID 2283086); conditions: primary human HUVEC with PBMC; actives raise or lower the signal
Summary of the method: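 Human umbilical vein endothelial cells co-cultured with PBMC and stimulated with LPS; VCAM-1 measured by ELISA 24 h after dosing. Bidirectional curve fitting against DMSO baseline; cytotoxicity tracked in parallel by SRB total-protein staining.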

CD38, CD38 (gene 952) = assay: BSK_SAg_CD38: BioMAP Diversity Plus: SAg Assay for CD38 Biomarker Activity (AID 2283087); conditions: primary human HUVEC with PBMC; actives raise or lower the signal
Summary of the method: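 Human HUVEC plus PBMC co-culture stimulated with superantigen; CD38 measured by ELISA 24 h after chemical dosing. Fluorescence read-out, bidirectional fit against DMSO; cytotoxicity tracked in parallel by SRB and Alamar Blue.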

CD40, CD40 (gene 958) = assay: BSK_SAg_CD40: BioMAP Diversity Plus: SAg Assay for CD40 Biomarker Activity (AID 2283088); conditions: primary human HUVEC with PBMC; actives raise or lower the signal
Summary of the method: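 Fluorescence ELISA read-out of CD40 from umbilical vein endothelium plus peripheral blood mononuclear cells, sampled 24 h after dosing. Values come from bidirectional curve fitting with DMSO as baseline.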

CD69, CD69 (gene 969) = assay: BSK_SAg_CD69: BioMAP Diversity Plus: SAg Assay for CD69 Biomarker Activity (AID 2283089); conditions: primary human HUVEC with PBMC; actives raise or lower the signal
Summary of the method: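 Endothelial/PBMC co-culture; chemical added; 24 h incubation; CD69 ELISA with fluorescence detection; bidirectional fit vs DMSO.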

[10] = read-out: Monocyte Chemoattractant Protein-1 (MCP1), CCL2 (gene 6347); assay: BSK_SAg_MCP1: BioMAP Diversity Plus: SAg Assay for Monocyte Chemoattractant Protein-1 (MCP1) Biomarker Activity (AID 2283090); conditions: primary human HUVEC with PBMC; actives raise or lower the signal
Summary of the method: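 MCP-1 levels in the endothelial–PBMC SAg co-culture were quantified by ELISA at 24 h post-dosing; both increases and decreases versus DMSO scored. Cytotoxicity monitored by SRB total protein in parallel cultures.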

[11] = read-out: E-selectin (Homo sapiens) (UniProt P16581); assay: BSK_SAg_Eselectin: BioMAP Diversity Plus: SAg Assay for Eselectin Biomarker Activity (AID 2283091); conditions: primary human HUVEC with PBMC; actives raise or lower the signal
Summary of the method: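 Primary human endothelial cells and peripheral blood mononuclear cells were co-cultured and exposed to chemical for 24 hours. E-selectin levels were then quantified by ELISA, with bidirectional curve fitting normalised to DMSO controls.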

[12] = read-out: Monokine induced gamma interferon (MIG), CXCL9 (gene 4283); assay: BSK_SAg_MIG: BioMAP Diversity Plus: SAg Assay for Monokine induced gamma interferon (MIG) Biomarker Activity (AID 2283092); conditions: primary human HUVEC with PBMC; actives raise or lower the signal
Summary of the method: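 Measures CXCL9 protein by ELISA in a human vascular primary-cell co-culture (umbilical vein endothelium with PBMC) 24 h after chemical addition. Activity is scored up or down from the DMSO control.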

[13] = BSK_SAg_PBMCCytotoxicity: PBMC Cytotoxicity Assessment in the BioMAP Diversity Plus: SAg Assay (AID 2283093); conditions: primary human HUVEC with PBMC;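 note: PBMC viability measured as Alamar Blue reduction fluorescence at 546/580 nm; fitted both ways against DMSO so a hit may be loss or gain of signal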
Summary of the method: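 Compound added to 75,000 PBMC/well for 1 h; SEB and TSST-1 then added at 20 ng/mL final each; 90 h incubation; Alamar Blue 6 h; read 546/580 nm ex/em. Activity fitted bidirectionally relative to DMSO baseline.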

[14] = read-out: Interleukin-8 (IL8), CXCL8 (gene 3576); assay: BSK_SAg_IL8: BioMAP Diversity Plus: SAg Assay for Interleukin-8 (IL8) Biomarker Activity (AID 2283094); conditions: primary human HUVEC with PBMC; actives raise or lower the signal
Summary of the method: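 Human umbilical vein endothelial cells co-cultured with PBMC, stimulated with superantigen; IL-8 measured by ELISA 24 h after chemical dosing. Bidirectional fitting versus DMSO; SRB staining in parallel cultures tracks cytotoxicity.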

[15] = BSK_SAg_Proliferation: Cell Proliferation Assessment in the BioMAP Diversity Plus: SAg Assay (AID 2283095); conditions: primary human HUVEC with PBMC
Summary of the method: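 Human umbilical vein endothelial cells co-cultured with PBMC; sulforhodamine B total-protein staining (0.1% SRB after 10% TCA fixation, absorbance 560 nm) at 96 h in sub-confluent culture. Fitted bidirectionally against DMSO.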

[16] = BSK_SAg_SRB: Viability Assessment in the BioMAP Diversity Plus: SAg Assay (AID 2283096); conditions: primary human HUVEC with PBMC;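 note: cells read one day after compound addition; hits may be either gain or loss of signal compared with DMSO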
Summary of the method: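 Total protein by sulforhodamine B staining, 24 h after dosing, in HUVEC–PBMC co-culture; DMSO-referenced bidirectional fitting.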

[17] = TOX21_p53_BLA_p2_viability: Viability Assessment in the Tox21 HCT-116 p53 Agonism Beta-lactamase Assay, Phase 2 (AID 2283591; active = hit-call score of the fitted dose curve at least 0.9, where 1 is the maximum;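 note: actives lower the ATP signal meaning cytotoxicity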)
Summary of the method: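 Cytotoxicity readout: CellTiter-Glo ATP luminescence, 30 min at room temperature, after the beta-lactamase read. Cells were HCT116 exposed 16 h at 37C to compounds pin-transferred at 217-fold dilution from DMSO stocks.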

[18] = target: Cellular tumor antigen p53 (Homo sapiens) (UniProt P04637); assay: TOX21_p53_BLA_p2_ratio: Tox21 HCT-116 p53 Agonism Beta-lactamase Assay, Ratio, Phase 2 (AID 2283592; active = hit-call score of the fitted dose curve at least 0.9, where 1 is the maximum)
Summary of the method: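 An inducible beta-lactamase reporter in HCT116 cells signals p53 pathway activation. After 16 h chemical exposure at 37C, cells load CCF4-AM substrate for 2 h at room temperature; activity is the cleaved/uncleaved emission ratio relative to DMSO.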

[19] = TOX21_p53_BLA_p3_viability: Viability Assessment in the Tox21 HCT-116 p53 Agonism Beta-lactamase Assay, Phase 3 (AID 2283593; active = hit-call score of the fitted dose curve at least 0.9, where 1 is the maximum;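 note: cells exposed to compound for 16 h before reading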)
Summary of the method: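 Cellular ATP was quantified by CellTiter-Glo luminescence, read after 30 min at room temperature. Beforehand, HCT116 cells (4000/well) received compound 5 h post-seeding, 217-fold diluted from DMSO, then incubated 16 h at 37C.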

[20] = target: Cellular tumor antigen p53 (Homo sapiens) (UniProt P04637); assay: TOX21_p53_BLA_p3_ratio: Tox21 HCT-116 p53 Agonism Beta-lactamase Assay, Ratio, Phase 3 (AID 2283596; active = hit-call score of the fitted dose curve at least 0.9, where 1 is the maximum)
Summary of the method: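 HCT116 p53-bla cells (4000/well) given compound in DMSO (217-fold dilution) after 5 h, incubated 16 h at 37C. CCF4-AM substrate 2 h at room temperature; 460/530 nm emission ratio, gain fitted against DMSO.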

[21] = TOX21_p53_BLA_p4_viability: Viability Assessment in the Tox21 HCT-116 p53 Agonism Beta-lactamase Assay, Phase 4 (AID 2283597; active = hit-call score of the fitted dose curve at least 0.9, where 1 is the maximum;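 note: hits lower the luminescence signal meaning cytotoxicity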)
Summary of the method: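 Compound exposure of HCT116 cells lasts 16 h at 37C, 5% CO2, with DMSO stocks diluted 217-fold. Cellular ATP is then quantified by CellTiter-Glo luminescence after 30 min at room temperature.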

[22] = target: Cellular tumor antigen p53 (Homo sapiens) (UniProt P04637); assay: TOX21_p53_BLA_p5_ratio: Tox21 HCT-116 p53 Agonism Beta-lactamase Assay, Ratio, Phase 5 (AID 2283599; active = hit-call score of the fitted dose curve at least 0.9, where 1 is the maximum)
Summary of the method: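 Beta-lactamase reporter ratio (blue 460 nm over green 530 nm, 405 nm excitation) after 2 h CCF4-AM loading, in HCT-116 cells exposed 16 h at 37 C to compounds pinned at 217-fold dilution. Increases relative to DMSO baseline scored.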

[23] = TOX21_p53_BLA_p5_viability: Viability Assessment in the Tox21 HCT-116 p53 Agonism Beta-lactamase Assay, Phase 5 (AID 2283600; active = hit-call score of the fitted dose curve at least 0.9, where 1 is the maximum)
Summary of the method: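 Counter-readout for cytotoxicity: ATP-dependent luminescence from CellTiter-Glo, read in the beta-lactamase wells after 30 min at RT, following a 16 h compound exposure at 37C.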

[24] = target: Cellular tumor antigen p53 (Homo sapiens) (UniProt P04637); assay: TOX21_p53_BLA_p4_ratio: Tox21 HCT-116 p53 Agonism Beta-lactamase Assay, Ratio, Phase 4 (AID 2283601; active = hit-call score of the fitted dose curve at least 0.9, where 1 is the maximum)
Summary of the method: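 Signal is the blue/green (460nm/530nm) ratio of cleaved versus uncleaved CCF4-AM substrate, read after 2 h substrate loading. Cells were HCT116 carrying the p53-responsive beta-lactamase reporter, dosed 16 h at 37C, 5% CO2; CellTiter-Glo measured in parallel.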

[25] = CCTE_Shafer_MEA_acute_spike_number: CCTE's Neural Acute Assay for Total Number of Spikes, Shafer Lab (AID 2284008);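 note: curve fitted for decrease in spike count so AC50 reflects inhibitors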
Summary of the method: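 Cortical neurons from rat, matured to DIV 13 or 15 on microelectrode arrays, are recorded at 37 C before and during 40-min exposure to 0.03-40 uM compound. Wells need >/= 10 active electrodes.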

[26] = CCTE_Shafer_MEA_acute_firing_rate_mean: CCTE's Neural Acute Assay for Mean Firing Rate, Shafer Lab (AID 2284009);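 note: analyzed for loss of signal so actives lower firing rate relative to DMSO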
Summary of the method: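 Percent change in well-mean firing rate was derived from extracellular spikes detected at 8x rms noise (300-5000 Hz band-pass) before and after a 40-min compound exposure. Cultures were primary rat cortical neurons, tested at 0.03-40 uM.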

[27] = CCTE_Shafer_MEA_acute_burst_number: CCTE's Neural Acute Assay for Single-Electrode Bursts, Shafer Lab (AID 2284013)
Summary of the method: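 Spontaneous network activity of primary rat cortical neurons was recorded extracellularly on microelectrode arrays at 37 C, with 40-min periods before and during exposure to 0.03-40 uM compound on DIV 13 or 15.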

Measured: AC50

Cellular tumor antigen p53 (Homo sapiens), sequence (P04637 whole entry, looked up): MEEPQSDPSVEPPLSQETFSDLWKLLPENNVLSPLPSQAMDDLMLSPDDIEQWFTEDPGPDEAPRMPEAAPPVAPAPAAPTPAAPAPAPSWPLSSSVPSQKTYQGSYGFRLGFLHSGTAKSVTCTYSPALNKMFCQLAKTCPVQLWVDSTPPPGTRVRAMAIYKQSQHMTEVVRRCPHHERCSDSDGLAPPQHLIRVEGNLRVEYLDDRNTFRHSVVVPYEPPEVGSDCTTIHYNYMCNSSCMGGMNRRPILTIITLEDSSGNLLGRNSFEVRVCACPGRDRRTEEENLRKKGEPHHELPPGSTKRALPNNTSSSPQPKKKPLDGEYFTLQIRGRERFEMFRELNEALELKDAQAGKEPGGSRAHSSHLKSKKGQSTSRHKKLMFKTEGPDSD
E-selectin (Homo sapiens), sequence (P16581 whole entry, looked up): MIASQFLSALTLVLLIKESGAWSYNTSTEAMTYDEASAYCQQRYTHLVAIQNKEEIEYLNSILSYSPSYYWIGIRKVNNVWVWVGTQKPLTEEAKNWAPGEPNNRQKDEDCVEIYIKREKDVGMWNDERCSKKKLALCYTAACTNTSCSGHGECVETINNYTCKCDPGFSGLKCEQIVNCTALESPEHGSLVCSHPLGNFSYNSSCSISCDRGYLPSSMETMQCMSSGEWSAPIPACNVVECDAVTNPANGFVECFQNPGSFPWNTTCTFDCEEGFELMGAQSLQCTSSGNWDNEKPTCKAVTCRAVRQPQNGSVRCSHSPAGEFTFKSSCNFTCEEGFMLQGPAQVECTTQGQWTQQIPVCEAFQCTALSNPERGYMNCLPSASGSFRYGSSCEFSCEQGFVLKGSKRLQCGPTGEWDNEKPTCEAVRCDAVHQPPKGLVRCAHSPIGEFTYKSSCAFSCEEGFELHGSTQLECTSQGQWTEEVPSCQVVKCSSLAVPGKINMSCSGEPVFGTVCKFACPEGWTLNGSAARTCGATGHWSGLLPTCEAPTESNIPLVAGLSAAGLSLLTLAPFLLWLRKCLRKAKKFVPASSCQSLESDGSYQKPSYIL
Tumor necrosis factor (Homo sapiens), sequence (P01375 whole entry, looked up): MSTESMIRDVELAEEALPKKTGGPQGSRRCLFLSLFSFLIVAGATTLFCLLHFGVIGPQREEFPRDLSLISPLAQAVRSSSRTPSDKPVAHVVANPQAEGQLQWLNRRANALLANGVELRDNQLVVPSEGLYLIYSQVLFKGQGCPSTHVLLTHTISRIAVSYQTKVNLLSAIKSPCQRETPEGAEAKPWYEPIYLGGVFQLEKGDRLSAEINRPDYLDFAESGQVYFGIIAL

CCCC[N+](CCCC)(CCCC)CCCC
active: [25] 4.44 nM | [26] 3.01 nM | [27] 1.52 nM
inactive: [1] | [2] | [3] | [4] | [5] | [6] | [7] | [8] | [9] | CD38, CD38 (gene 952) | CD40, CD40 (gene 958) | CD69, CD69 (gene 969) | [10] | [11] | [12] | [13] | [14] | [15] | [16] | [17] | [18] | [19] | [20] | [21] | [22] | [23] | [24]

Source: PubChem BioAssay (EPA / NIEHS)
